# A number with no mark means an inactive call.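 Rule for the calls: active = MAPPIT score above the 99th percentile of random reference set scores in the same batch; inactive = at or below it.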
# B1: swa (protein)
# chain: MSLQDESFPTDELFDQLNNLSSSGARNTWFAEHHKPAVFERDTAPFLEICYADPDFDADGDVANKSAKTCVSDPVGRDQEDEDDYDEDVDGDDHKLGCEKAPLGSGRSSKAVSYQDIHSAYTKRRFQHVTSKVGQYIAEIQAQDQKRRNVKFAGFQRVNSMPESLTPTLQQVYVHDGDFKVDKNCQTHSNSDSNYNSNSNNSSSSFDRLLAENESLQQKINSLRVEAKRLQGFNEYVQERLDRKTDDFVKMKCNFETLRTELSECQQKLRRQQDNSQHHFMYHIRSATSAKATQTDFLVDTIPASGNVLVTPHPLGDLTYNSSKGSIELALLSVAPSARVAQNPVQVQRAIHPQSLDFSSVSTEADGSGSGEHRVETSSRALVRRTPAPNNSETSQPSSNDSAIEVEAHEEERPSSRRQWEQQGELISPRQWGQHEGMYYFDKRNNRVIEVMGFNISQGRNQSHDTIHNQSINDSQTRLLVHSMSMSHLEAHDHFRSKRTTLGSRMLRFLGPCVRCRNGDPLNRSNVTYKDGLPAMPEEEFVDQRNQR
# B2: DCTN1-p150 (protein)
# chain: MSEKNLKVGARVELTGKDLLGTVAYVGMTSFAVGKWVGVVLDEPKGKNSGSIKGQQYFQCDENCGMFVRPTQLRLLEAAPGSRRSIEDVSGATPTAAQPTKARLSSSRTSLSSSRQSLLGSRTQLTTSLSERTASSSSIGPRKSLAPQNSKDKESPSTSLAEGAPAASGGNGAASHASSKRASFVETGFLEILKPQFTPSQPLRSPSFTMPSNSGAEDKVALLEAQKTSAELQAQLADLTEKLETLKQRRNEDKERLREFDKMKIQFEQLQEFRTKIMGAQASLQKELLRAKQEAKDAIEAKEQHAQEMADLADNVEMITLDKEMAEEKADTLQLELESSKERIEELEVDLELLRSEMQNKAESAIGNISGGGDSPGLSTYEFKQLEQQNIRLKETLVRLRDLSAHDKHDIQKLSKELEMKRSEVTELERTKEKLSAKIDELEAIVADLQEQVDAALGAEEMVEQLAEKKMELEDKVKLLEEEIAQLEALEEVHEQLVESNHELELDLREELDLANGAKKEVLRERDAAIETIYDRDQTIVKFRELVQKLNDQLTELRDRNSSNEKESLQDPSLKMVTETIDYKQMFAESKAYTRAIDVQLRQIELSQANEHVQMLTAFMPESFMSRGGDHDSILVILLISRIVFKCDIVVSQTRERFPPVDAITREAVTQGHAVQQYAFKCRLLHYVHSLQCALHQILYGLNSCQPDTLLRAGSSLPEMVAQEKIVDGIIELLKSNQLDENSTTDNIEKCVAFFNAMNSVLLAGEQLLNEIQMIRDCVASLGAACESILSDTAIAKVIIQEAGATSDSVLLIQFLNENMESVRQQVKLIKRRLPSDQHVIKSGLSQHKVEAMRGLAQNISRIMSAMHQATKQSLAAIVSTIESDNAAEHTLPQEKYWALLTASCERIYEQDDRGPTQNFKTLLAQANSDLQLIAQHLLDKEYDIISAANNASNQQKSGAHSTPITQRAQLIKKQLEQKNVLAATLENREADVKQLKVAAKMKQNELSEMQIRKDLAEKKLSVLQNEYEHAVDKWKQKYEETSLQLQLKEKEFEETMDHLQSDIDALESEKSDLRDKLKLNSTTGKVQPGSESHSPHNISLSGNTSTAPGISNVSYSAPAGTAPVVAEEVELLKNAFNQERNQRLRLQAQDMRAKLSQFEPLHVPQPQDQRITALESELTRMKHAWVLSLLQVRSQDSVNSGTRIDAVALQRRNQPVPLKGEISSKASQLASDILTEYLQRKPHRATHGQFASFPTVDVKRVLQI
# B3: Fcp3C (protein)
# chain: MDGAKAEVFSVSVDTKMGAFKNSLLLLTLLLAIHLEASKIVYKKPLYGNSNIIKDKRIKTKPVKLETSTMSSTGVASSSTTAEEDWPTAVEFVIMTTPASELEASTETIGNNGTTETTVGEAPIIGSSEGSTRSMEPTTASPLMSTNPSSSSSLVSTIPLPPTAGLPVQDNQPVPCTCGVFLSSQIPNGLPTKPLIHQELDHMFPCNAIGRKQCQTKCLETIVQHLPNSANIVCSALGHDCHKERAYLFIKNCHNQWVNTNLQAGREYCCRSGVPYRCPLMG
# B4: Pgd (protein)
# chain: MSGQADIALIGLAVMGQNLILNMDEKGFVVCAYNRTVAKVKEFLANEAKDTKVIGADSLEDMVSKLKSPRKVMLLVKAGSAVDDFIQQLVPLLSAGDVIIDGGNSEYQDTSRRCDELAKLGLLFVGSGVSGGEEGARHGPSLMPGGHEAAWPLIQPIFQAICAKADGEPCCEWVGDGGAGHFVKMVHNGIEYGDMQLICEAYHIMKSLGLSADQMADEFGKWNSAELDSFLIEITRDILKYKDGKGYLLERIRDTAGQKGTGKWTAIAALQYGVPVTLIGEAVFSRCLSALKDERVQASSVLKGPSTKAQVANLTKFLDDIKHALYCAKIVSYAQGFMLMREAARENKWRLNYGGIALMWRGGCIIRSVFLGNIKDAYTSQPELSNLLLDDFFKKAIERGQDSWREVVANAFRWGIPVPALSTALSFYDGYRTAKLPANLLQAQRDYFGAHTYELLGQEGQFHHTNWTGTGGNVSASTYQA
# Assays:
# Test in all cases: MAPPIT interaction score (arbitrary units); higher = stronger binary interaction signal, active = hit call of the paper
# yip2 = conditions: MAPPIT configuration: N-N; pair source set: Curagen_high_conf
# sw = conditions: pair source set: Lit-BM-16
# tup = conditions: MAPPIT configuration: N-N; pair source set: Curagen_low_conf
# up = conditions: MAPPIT configuration: N-N; pair source set: RRS
# 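Note: HEK293T cells with Epo stimulation, STAT-responsive firefly luciferase reporter, fold induction versus unstimulated cells divided by the larger fold induction of two negative controls lacking either bait or prey.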
binder,measurement,setting,value
B1,MAPPIT interaction score,yip2,1.92
B2,MAPPIT interaction score,sw; MAPPIT configuration: N-C,0.412
same,MAPPIT interaction score,sw; MAPPIT configuration: N-N,-0.153
B3,MAPPIT interaction score,tup,-0.265
B4,MAPPIT interaction score,up,0.146

# — the supplement of paper PMC10105736
